Screens as filed in PubChem BioAssay.
HP1b binding inh: HTS for Inhibitors of HP1-beta Chromodomain Interactions with Methylated Histone Tails; Chromobox protein homolog 1 (Homo sapiens), P83916; AlphaScreen HP1-beta / biotin-H3K9me3 peptide binding; Potency, µM (series often up to 114 µM), inactives show top-dose activity change, negative = inhibition, usual class: inhibitors; 0.56% of 390,000 active; AID 540317, 2011; also: nearly all actives have a fitted effect of over 70% in size
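Compound inhibition of the preformed complex between 50 nM HP1-beta and 50 nM biotinylated H3K9me3 peptide was read by AlphaScreen. Buffer was PBS pH 7.4 with 0.01% Tween-20. Incubations ran 30 min at room temperature, with 10 ug/mL donor/acceptor beads.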
JMJD2A Tudor inh: qHTS Assay for Inhibitors of JMJD2A-Tudor Domain; Lysine-specific demethylase 4A (Homo sapiens), O75164; AlphaScreen JMJD2A-Tudor / H3K4me3 peptide binding; Potency, µM (doses to about 114 µM), for the others: at the top dose activity change, negative = inhibition, most hits filed as inhibitors; 4.4% of 390,000 active; also: % is scaled to controls: 0 for no effect and ±100 for the full control effect; nearly all actives have a fitted effect of over 50% in size
BAZ2B block: qHTS Assay for Inhibitors of BAZ2B; Potency, µM (top dose mostly 114 µM), inactives show at the highest dose activity change, negative = inhibition, hits mostly inhibitors; Bromodomain adjacent to zinc finger domain protein 2B (Homo sapiens), Q9UIF8; AID 504333, 2011; AlphaScreen BAZ2B-H3K14Ac peptide displacement; 4.4% of 360,000 active; also: % is scaled to controls: 0 for no effect and ±100 for the full control effect; nearly all actives have a fitted effect of over 60% in size
Target sequence (Q9UIF8 whole entry, looked up, the tested form may be a part): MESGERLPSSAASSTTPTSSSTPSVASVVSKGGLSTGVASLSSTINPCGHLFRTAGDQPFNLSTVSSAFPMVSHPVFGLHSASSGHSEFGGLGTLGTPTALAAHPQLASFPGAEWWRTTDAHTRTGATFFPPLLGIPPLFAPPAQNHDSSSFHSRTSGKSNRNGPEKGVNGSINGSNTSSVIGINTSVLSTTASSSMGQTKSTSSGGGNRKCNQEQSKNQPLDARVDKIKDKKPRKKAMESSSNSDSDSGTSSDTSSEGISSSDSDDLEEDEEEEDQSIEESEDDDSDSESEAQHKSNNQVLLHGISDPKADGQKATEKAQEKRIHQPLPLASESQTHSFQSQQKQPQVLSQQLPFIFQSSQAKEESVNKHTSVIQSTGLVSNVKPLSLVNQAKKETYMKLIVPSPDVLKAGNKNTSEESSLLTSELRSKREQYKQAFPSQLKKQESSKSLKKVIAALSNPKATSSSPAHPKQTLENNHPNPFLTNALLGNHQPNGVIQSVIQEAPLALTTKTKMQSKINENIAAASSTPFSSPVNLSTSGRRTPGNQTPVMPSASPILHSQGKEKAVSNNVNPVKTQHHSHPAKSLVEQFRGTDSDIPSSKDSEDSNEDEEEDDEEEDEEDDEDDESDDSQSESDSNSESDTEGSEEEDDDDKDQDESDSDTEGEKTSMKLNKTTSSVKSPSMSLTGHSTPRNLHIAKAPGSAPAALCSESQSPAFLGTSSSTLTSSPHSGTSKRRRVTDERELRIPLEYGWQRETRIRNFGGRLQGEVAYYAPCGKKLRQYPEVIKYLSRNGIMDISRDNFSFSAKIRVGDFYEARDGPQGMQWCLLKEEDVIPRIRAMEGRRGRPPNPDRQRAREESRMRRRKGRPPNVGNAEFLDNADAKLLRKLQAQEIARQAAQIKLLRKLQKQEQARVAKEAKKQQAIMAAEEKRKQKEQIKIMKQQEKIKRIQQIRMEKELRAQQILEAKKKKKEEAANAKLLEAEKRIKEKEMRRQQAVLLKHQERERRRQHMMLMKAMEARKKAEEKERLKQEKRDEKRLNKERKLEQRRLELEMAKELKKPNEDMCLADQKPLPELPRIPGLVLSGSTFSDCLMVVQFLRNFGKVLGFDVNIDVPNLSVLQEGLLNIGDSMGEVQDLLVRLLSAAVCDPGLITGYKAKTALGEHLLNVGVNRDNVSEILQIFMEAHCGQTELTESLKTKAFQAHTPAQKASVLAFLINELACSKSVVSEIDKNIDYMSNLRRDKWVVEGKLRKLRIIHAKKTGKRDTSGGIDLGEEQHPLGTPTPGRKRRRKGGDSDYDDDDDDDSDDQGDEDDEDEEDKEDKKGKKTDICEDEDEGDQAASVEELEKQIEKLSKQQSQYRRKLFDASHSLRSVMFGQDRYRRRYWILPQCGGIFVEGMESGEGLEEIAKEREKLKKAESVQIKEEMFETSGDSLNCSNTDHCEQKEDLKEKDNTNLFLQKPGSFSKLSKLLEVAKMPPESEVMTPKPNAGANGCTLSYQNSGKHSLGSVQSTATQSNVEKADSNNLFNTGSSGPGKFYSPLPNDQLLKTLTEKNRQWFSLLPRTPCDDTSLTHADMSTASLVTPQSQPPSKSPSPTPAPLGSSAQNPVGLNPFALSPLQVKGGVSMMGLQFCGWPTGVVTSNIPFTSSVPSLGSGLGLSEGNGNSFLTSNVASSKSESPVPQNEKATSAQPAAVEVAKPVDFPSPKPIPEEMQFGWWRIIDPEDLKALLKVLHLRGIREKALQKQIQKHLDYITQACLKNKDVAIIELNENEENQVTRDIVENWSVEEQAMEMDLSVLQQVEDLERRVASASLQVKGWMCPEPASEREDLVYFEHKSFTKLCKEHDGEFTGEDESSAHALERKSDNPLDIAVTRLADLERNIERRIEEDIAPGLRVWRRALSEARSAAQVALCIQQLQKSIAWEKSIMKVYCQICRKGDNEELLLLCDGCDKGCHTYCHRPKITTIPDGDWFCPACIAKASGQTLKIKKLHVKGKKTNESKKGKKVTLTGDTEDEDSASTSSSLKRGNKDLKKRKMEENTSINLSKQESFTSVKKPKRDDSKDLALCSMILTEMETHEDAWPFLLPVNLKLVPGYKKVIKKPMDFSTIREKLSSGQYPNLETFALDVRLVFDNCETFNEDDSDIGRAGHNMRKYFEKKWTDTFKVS
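BAZ2B 50 nM plus b-H3(5-23)K14Ac 50 nM, PBS pH 7.4/0.01% Tween-20, 30 min RT; compound added (max 110 uM), 30 min RT; streptavidin donor/Ni-chelate acceptor beads 10 ug/mL final, 20 min dark; AlphaScreen read.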
L3MBTL1 block: qHTS Assay for the Inhibitors of L3MBTL1 | AlphaScreen L3MBTL1–H3K9me1 peptide binding | AID 485360, 2010 | 0.66% of 230,000 active | Potency, µM (doses to about 57.1 µM), without a hit: at the highest dose activity, negative = inhibition, hits mostly inhibitors | Lethal(3)malignant brain tumor-like protein 1 (Homo sapiens), Q9Y468; also: % is scaled to controls: 0 for no effect and ±100 for the full control effect; nearly all actives have a fitted effect of over 60% in size
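First, the protein-peptide complex forms for 30 min at room temperature (L3MBTL1 50 nM, biotinylated H3K9me1 peptide 75 nM). Next, compounds are pin-transferred and incubated 30 min. Finally, AlphaScreen beads are added and read after 30 min.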
G9a block: qHTS Assay for Inhibitors of Histone Lysine Methyltransferase G9a; 8.8% of 350,000 active; Histone-lysine N-methyltransferase EHMT2 (Homo sapiens), Q96KQ7; Potency, µM (titrated, usually from 102 µM), for inactives: at the top dose activity, negative = inhibition, actives largely listed as inhibitors; G9a H3K9 monomethylation, AlphaScreen, 2 h; also: % is scaled to controls: 0 for no effect and ±100 for the full control effect; nearly all actives have a fitted effect of over 75% in size
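Enzyme 20 nM + cpd, 15 min RT; add b-H3K9 pep 500 nM / SAM 20 uM; 2 h RT; anti-H3K9me1 Ab 0.5 ug/mL + SA donor / anti-rabbit acceptor beads 20 ug/mL each, 10 min; AlphaScreen read.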
Sfp inh: qHTS Assay for Inhibitors of Bacillus subtilis Sfp phosphopantetheinyl transferase (PPTase); 4'-phosphopantetheinyl transferase ffp (Bacillus subtilis), Q9F4F7; Biochemical Sfp PPTase activity, qHTS; Potency, µM, inactives show largest response in the series, negative = inhibition, actives largely listed as inhibitors; 3.5% of 310,000 active; AID 1490, 2009;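 also: the enzyme is Sfp with the accession as filed and its product quenches rhodamine fluorescence; 0% = enzyme reaction without inhibitor and -100% = no enzyme wells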
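Sfp 15 nM + cpd, 15 min RT; start w/ rhodamine-CoA 5 uM, BHQ-2-YbbR 12.5 uM (final); 50 mM Hepes pH 7.6, 10 mM MgCl2, 0.01% NP-40, 0.01% BSA; read 525/598 nm at 0 and 30 min.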
Active calls of the source: *; ? = inconclusive; nt = no result shown; [ ] = remark or other dose. Rows were chosen to be rich in hits. Some 12% of all compounds tested hit in one or more screens of this group. Calls follow the shape of the dose curve; as a rule, active = well fitted curve in the direction sought with a large enough effect; inconclusive = small, poorly fitted or top-dose-only effect, or another doubt; inactive = no such curve, though single readings can be large; an effect the other way counts as inactive or inconclusive. Potency is read from the fitted curve at half-maximal effect.

SMILES | HP1b binding inh | JMJD2A Tudor inh | BAZ2B block | L3MBTL1 block | G9a block | Sfp inh
CC(=O)c1ccc(NC(=O)CC(NCCC2=CCCCC2)C(=O)O)cc1 (centres undefined) | -15.2% | 12.6µM* | -5.9% | 4.1% | ? | -1.7%
COC(=O)c1ccc(NC(=O)CSc2n[nH]c(-c3ccncc3)n2)cc1 | 46.2% | 3.3% | 0.0% | -11.7% | 35.5µM* | 1.8%
Cc1cccc(NC(=O)CSc2nc3ccc(NC(=O)c4ccco4)cc3s2)c1 | 48.8% | -9.9% | -15.7% | nt | -4.5%[59 µM] | nt
COc1ccc(/C=C2\SC(=S)N(CCCC(=O)N3CCN(C)CC3)C2=O)cc1 | ? | ? | ? | nt | ? | -4.1%
Cc1ccc(NC(=O)CN2C(=O)c3ccccc3Sc3ccc(C(=O)N4CCOCC4)cc32)c(Cl)c1 | 0.5% | -29.5% | -4.7% | nt | -5.3%[59 µM] | nt
COc1ccc2c(c1)cc(CNc1ccc(OC)c(OC)c1)c(=O)n2CC(=O)Nc1ccc(F)cc1 | 2.0% | -34.5% | ? | nt | 2.82µM* | nt
Cc1ccnc2nc(C(=O)Nc3nccs3)nn12 | 27.5% | 10µM* | ? | nt | ? | -11.7%
CCCCC(=O)Nc1ccc2c(c1)nc1n2CCN(CCOC)C1 | 49.5% | -26.5% | -11.3% | -1.8% | 31.6µM* | 10.4%
COc1ccc(-n2nc(C(=O)NCC(=O)Nc3ccccn3)c3ccccc3c2=O)cc1Cl | 83.2% | 31.6µM* | ? | 1.7% | 3.4%[0.0925 µM] | ?
COc1ccc(N(C(=O)Cn2nnc3ccccc32)C(C(=O)NCc2ccco2)c2ccc(C)o2)cc1 (centres undefined) | -16.1% | -25.3% | 44.7µM* | -17.5% | 50.1µM* | -5.8%
CCCSC1=C(C#N)C(c2ccc(O)c(OC)c2)CC(=O)N1 (centres undefined) | 35.4% | -5.5% | 10.3% | nt | 50.1µM* | 10.0%
Nc1c(O)cccc1C(=O)O | -15.1% | 56.2µM* | nt | nt | nt | nt
CCn1c(=O)cc(OCC(=O)N2CCN(c3ccc(C)cc3)C(C)C2)c2ccccc21 (centres undefined) | -8.7% | -34.7% | ? | nt | 6.31µM* | nt
CCC1(C)Cc2c(C#N)c(N)n(-c3ccccc3)c(=S)c2CO1 (centres undefined) | 19.6% | -16.6% | -11.2% | -2.2% | 3.4% | 9.8%
Oc1ccccc1C(Nc1nccs1)c1ccc2cccnc2c1O (centres undefined) | -0.4% | 35.5µM* | 28.2µM* | ? | nt | 23.1%
CCCn1c(=S)[nH]c2ccccc2c1=O | 11.0% | -4.9% | -17.1% | -2.7% | -44.0% | 22.5%
CCN(CC)CCOC(=O)C1(c2ccc(OC)c(OC)c2)CCCC1 | 29.8% | -18.7% | -9.8% | nt | ? | 79.4µM*
O=C(COC(=O)Cc1c(F)cccc1Cl)Nc1ccc2[nH]c(=O)[nH]c2c1 | -8.4% | -23.4% | nt | -7.6% | nt | nt
CC1(C)C2CCC1(C)C(NCC(O)COc1ccc(C#N)cc1)C2 (centres undefined) | -23.3% | 12.6µM* | 25.1µM* | nt | ? | ?
CCN(c1cc(C)cc(C)c1)S(=O)(=O)c1nnc(NC(=O)C2CCCCC2)s1 | 39.5% | -15.5% | -19.0% | nt | ? | nt
O=C(NCc1ccc2c(c1)OCO2)c1ccc(N2CCCCCC2)c([N+](=O)[O-])c1 | ? | ? | ? | -27.8% | 35.5µM* | 14.4%
COC(=O)N1CCC2(CCN(Cc3ccccc3OC)CC2)CC1 | nt | nt | nt | nt | -0.9%[12.7 µM] | 14.4%
C=CCn1c(CCNC(=O)c2cccs2)nnc1SCC(=O)c1ccc(Br)cc1 | 27.8% | -20.0% | -0.3% | nt | 44.7µM* | 1.3%
